# This is a sample that favours compounds with a hit; in the whole collection about 2.5% have one here.
# VACV Venus inh – inhibitors of vaccinia virus (Venus reporter); Vaccinia virus Venus reporter expression, fluorescence; Potency, µM (top dose mostly 36.5 µM), inactives show top-dose activity change, negative = inhibition, actives largely listed as inhibitors; 330,000 compounds, 0.46% hits; calls by dose curve; tested in A549 cells; further: nearly all actives have a fitted effect of over 30% in size
# VACV mCherry inh – vaccinia inhibition (mCherry reporter); 310,000 compounds, 0.63% hits; Vaccinia virus mCherry reporter infection, fluorescence; Potency, µM (doses to about 36.5 µM), inactives show top-dose activity change, negative = inhibition, most hits filed as inhibitors; calls by dose curve; tested in A549 cells; further: nearly all actives have a fitted effect of over 35% in size
# LASV entry inh – Lassa virus entry inhibition. 300,000 compounds, 1.2% hits. AID 540256. Potency, µM (top dose mostly 37.9 µM), for inactives: top-dose activity change, negative = inhibition, most hits filed as inhibitors. Lassa virus pseudotype entry inhibition, cell reporter; calls by dose curve; tested in HEK293 cells; further: nearly all actives have a fitted effect of over 50% in size
# Marburg entry inh – inhibitors of Marburg virus binding or cell entry; Potency, µM (series often up to 37.8 µM), for inactives: at the highest dose activity change, negative = inhibition, usual class: inhibitors; Marburg virus pseudotyped entry inhibition, cell reporter; AID 540276; 300,000 compounds, 1.8% hits; calls by dose curve; tested in HEK293 cells
# An asterisk follows results filed as active; i = inactive; u = inconclusive; x = no result shown; ! = not confirmed by another sample; [ ] = another dose, or the depositor's remark. On the % scale 0 is the no-effect control and ±100 the full control effect; potency means the concentration at half of the fitted maximal effect.
SMILES,VACV Venus inh,VACV mCherry inh,LASV entry inh,Marburg entry inh
COc1ccc(NC(=O)c2ccc([N+](=O)[O-])o2)cc1,u,u,-5.5%[46.1 µM],11.2µM*
COc1ccc(-n2c(-c3ccc(Cl)cc3)c[n+]3c2CCCCC3)cc1,x,x,x,2.8%
Cc1cc(=O)n2c(C(=O)Nc3ccc(C(=O)OC(C)C)cc3)c(C(=O)Nc3ccccc3)sc2n1,x,x,23.1µM*,u
CN(c1ccccc1)S(=O)(=O)c1ccc(NC(=O)c2ccccc2)cc1,-16.0%,-6.5%,u,-23.2%
OC(c1ccc(Cl)cc1)c1ncc(-c2ccc(Oc3ccccc3)cc2)[nH]1 (stereo not drawn),u,10µM*,x,x
Cc1ccc(C)c(N2CCN(c3ncccc3[N+](=O)[O-])CC2)c1,-24.6%,-6.9%,u,2.51µM*
COc1ccc(CC2NC[C@H](O)[C@H]2OC(C)=O)cc1 (stereo partly drawn),1µM*,0.794µM*,x,x
CCC(=O)Nc1nc2ccccc2n1Cc1ccc(Cl)cc1,x,x,u,11.6µM*
CCOC(=O)C1C(=O)C=C(c2cccs2)CC1c1ccccc1 (stereo not drawn),3.0%,-14.3%,2.0%,-9.1%
COc1cc(=O)n2c(c1C(=O)NCc1ccco1)CCN(Cc1c(F)cccc1F)CC2,-14.8%,i,x,x
CCc1cc2c(nc1CC)CCN(CCC(C)=NOC[C@@H](C)[C@H](OCc1ccccc1)C(C)C)C2,x,x,x,-16.5%[14.2 µM]
Cc1ccc(/C=C2\SC(=S)N(CCCC(=O)Nc3ccccn3)C2=O)cc1,-5.8%,i,2.24µM*,u
CCc1nc2ccccc2c(C(=O)OCc2nc3ccccc3c(=O)[nH]2)c1C,-26.8%,i,u,3.55µM*
CC(=O)c1ccc(-c2cnc3c(NC=O)cc(-c4cnn(C)c4)cn23)cc1,-20.4%,-2.9%,x,x
CC(C)[C@H](NC(=O)OCc1ccccc1)C(=O)N[C@H](C=O)Cc1ccccc1,-14.5%[60.7 µM],i,7.2%,0.651µM*
Cc1ccc(C)c(NC(=O)c2ccccc2NS(=O)(=O)c2cc([N+](=O)[O-])ccc2C)c1,x,x,u,4.11µM*
O=C(N[C@H](c1ccccc1)C1CCCC=C1c1ccccc1)C(F)(F)F (stereo partly drawn),x,x,x,-24.1%[14.2 µM]
Cc1cc2ccccc2n1CCNC(=O)c1ccccc1,58.7%,x,7.94µM*,u
O=C1CCCCC1Sc1nnc(-c2ccc3c(c2)OCO3)o1 (stereo not drawn),-6.2%,-8.7%,u,5.62µM*
COc1cc2c(cc1NC(=O)c1ccccc1-c1ccccc1C(=O)O)-c1ccccc1C2,-18.0%,i,x,x
COc1ccc(C2c3c(ncn(CCN4CCOCC4)c3=N)Oc3ccc4ccccc4c32)cc1OC (stereo not drawn),-14.6%,i,u,10.3µM*
COc1cccc(C(=O)NCC2Cc3c(F)ccc(-c4ncccn4)c3O2)c1OC (stereo not drawn),u,-9.1%,x,x
COc1ccc(C(=O)NCCN(C)C)c2nc3ccccc3cc12,6.31µM*,1µM*,u,1.26µM*
COc1cc(/C=N/Nc2nc(Nc3ccccc3)nc(-n3nc(C)cc3C)n2)cc(OC)c1OC,u,u,16.4µM*,7.31µM*
COc1ccc(-n2c(O)c(/C(C)=N/N3CCCCCC3)c(=O)[nH]c2=O)cc1,-3.6%,-16.0%,2.24µM*,u
SMILES,VACV Venus inh,VACV mCherry inh,LASV entry inh,Marburg entry inh
CC12CCC(C(=O)N/N=C/c3ccc(O)cc3O)(OC1=O)C2(C)C (stereo not drawn),-26.7%,14.1µM*,u,u
Cc1cccc(OCC(=O)Nc2cc(C)c(O)c(-c3nc4ccccc4o3)c2)c1,-21.7%,u,x,x
Cc1cccc(CNC(=O)c2cnn(-c3nccc(-c4ccccc4C(F)(F)F)n3)c2C)n1,-12.2%,-10.3%,x,x
Cc1nc(C)n(CC(=O)NCC2Cc3cc(-c4ccsc4)cc(Cl)c3O2)n1 (stereo not drawn),-4.8%,-7.4%,x,x
Cc1cc(C(=O)N/N=C/c2cc(Br)ccc2OC(=O)c2ccccc2)n[nH]1,u,x,u,10µM*
Cc1nn2c(NCCCN(C)C)c3c(nc2c1-c1ccccc1)CCCC3,-8.3%[7.34 µM],-20.5%[7.34 µM],u,7.08µM*
CC(NS(=O)(=O)c1ccc(OCC(=O)NCc2ccncc2)cc1)c1ccccc1 (stereo not drawn),-5.9%,3.2%,x,4.47µM*
CCc1ccc(N2CC(C(=O)N/N=C/c3cc([N+](=O)[O-])ccc3O)CC2=O)cc1 (stereo not drawn),-23.4%,-20.0%,7.08µM*,-3.3%[46.1 µM]
COCC(=O)Nc1cc(C(=O)NC2CCc3ccccc32)c2c(c1)nc(-c1ccncc1)n2C (stereo not drawn),16.0%,1.7%,x,x
COc1ccc(CC(N)c2csc(NC(=O)NCCc3ccccc3)n2)cc1 (stereo not drawn),-21.2%,-19.2%,x,x
COC(=O)CN1[C@@]2(C#N)CCCC[C@@H]2C[C@H]2CCCC[C@]21C#N,x,x,x,15.0%
CC/C(=N\Nc1ccccc1)c1c(O)n(-c2ccccc2)c(=O)[nH]c1=O,-22.8%,-11.8%,10µM*,-19.3%
CC(C)C(=O)N1CCN(c2ccc(NC(=O)c3ccc([N+](=O)[O-])o3)cc2)CC1,11.2µM*,10µM*,-17.3%,20.9%[46.1 µM]
CCOC(=O)C1=CN(CCNC(=O)OC(C)(C)C)C(=O)NC1c1ccccc1 (stereo not drawn),x,x,x,20.7%[14.2 µM]
CCC(=O)Nc1sc2c(c1C(N)=O)CCN(C(C)=O)C2,-7.9%,-23.1%,x,x
CN(N=O)c1ccc(/C=C/c2ccccc2)cc1,-9.0%,-10.3%,x,x
CNC[C@H](CC1CCCCC1)NC[C@H](Cc1ccccc1)NCCC12CC3CC(CC(C3)C1)C2,10µM*,u,x,x
CCCCN(C)CCCNC(=O)c1cn(CC)c2ccc(S(=O)(=O)N3CCc4ccccc4C3)cc2c1=O,-10.8%,-9.8%,-13.2%,5.62µM*
Cc1cc(C)n2nc(C(=O)NCC3Cc4cccc(-c5ccc(S(C)(=O)=O)cc5)c4O3)cc2n1 (stereo not drawn),-1.4%,-10.5%,x,x
Cc1ccc(NC2=C(Cl)C(=O)c3ccccc3C2=O)cc1,-1.2%,-18.9%,12.6µM*,u
COc1ccc(S(=O)(=O)Nc2cc3c4c(oc3c3ccccc23)CCCC4=O)cc1,u,u,7.08µM*,u
O=C(NNC(=O)c1cc(-c2ccncc2)nc2ccccc12)c1ccccc1O,u,12.6µM*,3.3%,-26.3%[46.1 µM]
COc1ccc(/C=N/NS(=O)(=O)c2ccc(C)cc2)cc1OC(=O)c1ccc(C)cc1,-25.5%,x,-11.8%,-1.4%
O=C(Nc1ccc(F)cc1)Nc1nnc(-c2ccncc2)s1,-14.0%,-20.3%,u,-0.9%
Cc1ccc(C)c(N2CCN(C(=O)Cc3cn(C)c4ccccc34)CC2)c1,x,x,20.6µM*,18.3µM*
SMILES,VACV Venus inh,VACV mCherry inh,LASV entry inh,Marburg entry inh
CN(C)CCNc1ncnc2c1sc1nc(N3CCCC3)c3c(c12)CC(C)(C)OC3,-18.2%[7.34 µM],-23.6%[7.34 µM],u,7.94µM*
CCCC[C@H](CCC(=O)Nc1ccc(C(=O)OC)cc1)C(=O)O,x,x,x,17.7%[46.1 µM]
C=CC[C@@]1(C(=O)OC)C=C[C@@H](C)[C@H](c2ccccc2Br)N1C(=O)C(F)(F)F,x,x,2.4%[14.3 µM],-11.2%[14.2 µM]
CC(C)C(NS(C)(=O)=O)c1nnc2n1CCN(Cc1ccc(C#CC(C)(C)O)cc1)CC2 (stereo not drawn),-3.1%,-13.2%,x,x
O=C(N/N=C/c1cccnc1)c1ccc(O)cc1,-8.3%,-1.1%,u,-1.9%[46.1 µM]
COc1cc(=O)n2c(c1C(=O)NCc1ccc3c(c1)OCO3)CCN(C(=O)c1ccccc1F)CC2,3.5%,-8.9%,x,x
COc1ccc(/C=C2/SC(=S)N(CCCC(=O)Nc3ccccc3C(=O)O)C2=O)cc1,20.2%,i,2.82µM*,7.94µM*
